Laboratory results as given in PubChem BioAssay (NCATS).
A number with no mark means an inactive call. Active and inactive are the calls of the source. Calls come from the whole dose curve; as a rule, active = well fitted activation curve with a large enough effect; inconclusive = small, poorly fitted or top-dose-only effect; inactive = flat fitted curve, though single readings scatter.

Experiment: Confirmation and Secondary Assay for Modulators of Hemoglobin Beta Chain Splicing at IVS2 654 locus (AID 910);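 note: HeLa cells stably carrying EGFP split by mutant beta-globin IVS2-654 intron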;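 note: potency of activators that raise GFP signal by restoring correct splicing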; for activation (splicing correction): % of control where 0% means no effect
Conditions: HeLa EGFP-654 splicing reporter, GFP fluorescence, 48 h; series mostly up to 46.1 µM; activation (splicing correction): at the top concentration
From the text: NIH Chemical Genomics Center [NCGC] NIH Molecular Libraries Screening Centers Network [MLSCN] MLSCN Grant: 1 X01 MH080684-01 PI Name: Dr. Ryszard Kole NCGC Assay Overview: Modulation of Alternative Splicing as Therapy Abnormal splicing is associated with a number of diseases, including cancer and genetic diseases such as cystic fibrosis, muscular dystrophy and beta-thalassemia. Alteration of disease associated splicing patterns provides a promising target for treatment. […] Mutations in the second intron of the b-globin gene at positions 654 or 705 are clinically relevant and cause mis-splicing which results in an out of frame gene product. […] EGFP-654 HeLa Cells as screen system. HeLa cell lines were stably transfected with a construct in which the EGFP (enhanced green fluorescent protein) cDNA was interrupted by the second intron of the beta-globin gene (IVS2-654). The ISV2 intron contains mutations which cause mis-splicing of EGFP and premature termination of EGFP which results in a nonfluorescent protein product. […] Expression of the transgene was driven by the CMV promoter. We concluded that a low molecular weight compound, which restored correct splicing of intron 2 would also generate functional EGFP protein, resulting in a fluorescent signal. Thus, the HeLa cells that express the EGFP-654 construct can be used for high throughput screening of a chemical library.
NCGC Assay Protocol Summary: Confirmatory Screening. Freshly thawed HeLa EGFP-654 cells were seeded in 5 ul of optimem media (Invitrogen) containing 2 % fetal calf serum (Hyclone) and 1x penicillin/streptomycin (Invitrogen) at a concentration of 500 cells per well in 1536-well plates. Cells were incubated overnight at 37C in 5% CO2. The next day, cells were treated with DMSO, 500 nM antisense ISV2 654 PNA control oligo, or library compound and allowed to grow at 37C in 5% CO2 for 2 days. The PNA oligo blocked the mutation site in the intron and allowed proper (wild type) splicing to occur, resulting in full length EGFP expression and also allowed for optimization of the assay parameters. Plates were read in the Acumen Explorer (TTP Labtech) using 488 nm laser excitation and 500-520 nm emission PMT filter in a 1 x 8 uM capture mode. Fluorescnet objects ranging in size from 5 to 250 uM were measured and the total peak GFP intensity for each well was used for data analysis. Keywords: Thalassemia, beta-thalassemia, beta-globin, EGFP, ISV2 654, ISV2 705, SSO, PNA, antisense, splicing, MLSMR, MLSCN, NIH Roadmap, qHTS, NCGC
Potency is the fitted concentration of half-maximal effect.

| Compound | activation (splicing correction) | Potency |
| --- | --- | --- |
| ClC1=C(Cl)C2(Cl)C3C(Cl)C=CC3C1(Cl)C2(Cl)Cl (stereo not given) | -2.07% [at 38.3 µM] | – |
| C=C(C)c1cc2cc(C(C)=O)c(O)cc2o1 | -0.472% [at 38.3 µM] | – |
| CC(=O)O.CC(=O)O.[Cd] | -0.931% [at 38.3 µM] | – |
| COc1ccc(/C=C/c2cc(O)cc(O)c2)cc1 | 4.39% [at 38.3 µM] | – |
| CC(=O)OC1CCC23C(=O)OC45CCC(C6=CC(=O)OC6)C4(C)CCC2C5CCC3(O)C1 (stereo not given) | -5.45% | – |
| C=C(C)C1Cc2c(ccc3c(=O)c4c(oc23)COc2cc(OC)c(OC)cc2-4)O1 (stereo not given) | 0.795% [at 38.3 µM] | – |
| CCC(N)C(O)c1ccc(O)c(O)c1 (stereo not given) | 6.4% | – |
| CC(=O)OC1CC[C@]2(C)C(CCC3C2CC[C@]2(C)C(C4=CC(=O)OC4)C(OC(C)=O)CC32O)C1 (stereo not given in full) | -6.22% | – |
| CC1C(=O)OC2CCN3CC=C(COC(=O)[C@](C)(O)[C@]1(C)O)C23 (stereo not given in full) | 5.88% | – |
| COC1=CC23CCCN2CCc2cc4c(cc2C3C1O)OCO4 (stereo not given) | 9.65% | – |
| CCCCSP(=O)(SCCCC)SCCCC | 2.23% [at 38.3 µM] | – |
| O=C(O)COc1ccc(Cl)cc1Cl | 6.23% [at 38.3 µM] | – |
| CNC(=O)Oc1ccccc1OC(C)C | 1.87% [at 38.3 µM] | – |
| C[C@@]12CCC(Cl)C[C@H]1CCC1C2CC[C@]2(C)C(=O)CCC12 (stereo not given in full) | -1.3% [at 38.3 µM] | – |
| CCC(C)C(=O)OC1C(O)C2C(CN3CC(C)CCC3[C@]2(C)O)C2C[C@]34O[C@@]5(O)C(OC(=O)C(C)(O)CC)CCC3(C)C5C(OC(C)=O)C(OC(C)=O)C4[C@@]21O (stereo not given in full) | 1.18% | – |
| COc1cc2c(cc1OC)C(C)NCC2 (stereo not given) | 2.4% [at 38.3 µM] | – |
| CNC(=O)O/N=C/C(C)(C)SC | -0.922% [at 38.3 µM] | – |
| O=C(NC(=O)c1ccccc1Cl)Nc1ccc(OC(F)(F)F)cc1 | 9.67% | – |
| COc1cc2c(cc1O)CCNC2C (stereo not given) | 16.6% | – |
| CNc1ccc(C(=O)CC(O)CCC(C)C2OC(=O)CC(O)CC(=O)CC(O)CC(O)CC(O)CC(O)CC3(O)CC(O)C(C(=O)OC)C(CC(O[C@@H]4OC(C)C(O)C(N)C4O)/C=C/C=C/C=C/C=C/C=C/C=C/C=C/C2C)O3)cc1 (stereo not given in full) | 1.41% | – |

| Compound | activation (splicing correction) | Potency |
| --- | --- | --- |
| Cc1ccccc1-c1cncnc1NCCc1cnc[nH]1 | 0.475% [at 38.3 µM] | – |
| CC(=O)OC1CC(OC(C)=O)[C@]2(C)C(CC(OC(C)=O)[C@]3(C)C2CC[C@@]2(C)C(c4ccoc4)C[C@H]4O[C@]432)C1(C)C (stereo not given in full) | 3.79% | – |
| COc1cc2c(c(OC)c1OC)-c1ccc(O)c(=O)cc1C(NC(C)=O)CC2 (stereo not given) | 3.24% [at 38.3 µM] | – |
| COc1c2c(cc3c1OCO3)CC[N+](C)=C2 | -0.0591% | – |
| CNC(C)[C@H](O)c1ccccc1 (stereo not given in full) | 7.35% | – |
| Nc1ncn[nH]1 | 7.27% | – |
| C=C1C2CCC3[C@@](CC[C@@H]4C(C(=O)O)CC(OC5OC(CO)C(OS(=O)(=O)O)C(OS(=O)(=O)O)C5OC(=O)CC(C)C)C[C@]34C)(C2)C1O (stereo not given in full) | 3% | – |
| CC1CC[C@]2(NC1)OC1CC3C4CC=C5CC(O)CC[C@@]5(C)C4CC[C@]3(C)C1C2C (stereo not given in full) | -1.71% | – |
| O=C1C=C2C=CC3C[C@@]2(O1)C1CCCCN31 (stereo not given in full) | 13.1% | – |
| CNC1[C@@H](O)C(OC2C(N)C[C@H](N)[C@@H](O[C@@H]3OC(C(C)O)C(O)C(O)C3N)C2O)OC[C@]1(C)O (stereo not given in full) | 5% | – |
| CC[C@@]1(O)CC(O)c2c(cc3c(c2O)C(=O)c2c(O)ccc(O)c2C3=O)C1C(=O)OC (stereo not given in full) | – | 12.6 µM (active) |
| CC(=O)OC1C2C(OC(=O)Cc3ccccc3)C(C)CC2(OC(C)=O)C(=O)/C(C)=C/C2C(CC[C@@]13CO3)C2(C)C (stereo not given in full) | 4.13% | – |
| NC(=O)c1ccc(N)nc1 | 3.49% | – |
| C/C=C/c1ccc2c(c1)OCO2 | -0.205% [at 38.3 µM] | – |
| N#CC(O[C@@H]1OC(COC2OC(CO)C(O)C(O)[C@@H]2O)C(O)C(O)C1O)c1ccccc1 (stereo not given in full) | 4.37% | – |
| CN1C2CC3CC1C(O3)C2O (stereo not given) | -0.514% [at 38.3 µM] | – |
| CCC(CO)NC(=O)C1C=C2c3cccc4[nH]cc(c34)CC2N(C)C1 (stereo not given) | -1.59% | – |
| Cc1cc(OC(=O)N2CCCCC2)c(C(C)C)cc1[N+](C)(C)C | 7.88% | – |
| CCN1C[C@@]2(C)CC[C@@H](OC)[C@@]34C2C(O)[C@@]2(OCO[C@]25CC(OC)C2C[C@@]3(O)C5C2O)C14 (stereo not given in full) | 9.2% | – |
| C=CCc1ccc(OC)cc1 | 0.411% | – |
